Test results taken from PubChem BioAssay AID1376 (SRMLSC, 2008).
The whole screen tested about 220,000 compounds, of which about 530 (0.24%) were called active. The list comes from a sample in which actives are over-represented; it also holds similar structures and randomly drawn compounds. Results with a measured potency or affinity are listed apart. Values without a mark were called inactive. No stated cut-off is given here; in the data, active means inhibition above about 13%; inconclusive means no clear call, values can overlap the other calls; inactive means below that.

What follows are compounds tested against Bifunctional protein GlmU (Mycobacterium tuberculosis (strain ATCC 25618 / H37Rv)) (UniProt P9WMN3) (assay: inhibition of mycobacterial GlmU enzyme – biochemical, glucosamine-1-phosphate acetyltransferase (AID 1376;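 further: 0% = complete reaction with vehicle and 100% = reaction without substrate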)). Settings: M. tuberculosis GlmU acetyltransferase enzyme assay; active compounds read high;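 tested at 30 µM in the primary screen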.
Bifunctional protein GlmU (Mycobacterium tuberculosis (strain ATCC 25618 / H37Rv)), sequence (P9WMN3 whole entry, looked up): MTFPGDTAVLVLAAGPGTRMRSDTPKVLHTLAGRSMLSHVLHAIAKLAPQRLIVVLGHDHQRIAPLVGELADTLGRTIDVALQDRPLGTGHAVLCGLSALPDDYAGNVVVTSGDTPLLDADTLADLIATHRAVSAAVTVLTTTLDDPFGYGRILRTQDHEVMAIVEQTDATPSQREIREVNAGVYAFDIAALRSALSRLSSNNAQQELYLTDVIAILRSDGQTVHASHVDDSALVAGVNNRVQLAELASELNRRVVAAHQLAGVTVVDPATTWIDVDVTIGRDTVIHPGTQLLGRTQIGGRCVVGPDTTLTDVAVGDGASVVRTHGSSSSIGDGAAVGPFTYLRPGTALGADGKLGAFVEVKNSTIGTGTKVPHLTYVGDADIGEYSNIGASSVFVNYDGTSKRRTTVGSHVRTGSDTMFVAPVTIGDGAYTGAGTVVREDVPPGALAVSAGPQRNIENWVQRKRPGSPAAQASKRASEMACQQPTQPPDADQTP
Work on `COc1ccccc1CNC(=O)CS(=O)Cc1nc(-c2ccccc2C)oc1C` (centres undefined) yielded an inhibition of -3.21%. With `CCc1cccc(NC(=O)CCS(=O)(=O)c2cccc3nonc23)c1` the inhibition was 0.23%. With `COC(=O)C1NN=C(C(=O)c2ccccc2)C1c1ccccc1` (centres undefined) the inhibition was -3.17%. `N/N=C1\CCCc2c1[nH]c1ccc([N+](=O)[O-])cc21` was tested, and the inhibition was 0.8%. For `Cc1ccc(-n2c(COc3cccc(C)c3)n[nH]c2=S)cc1`, the inhibition was 1.39%. `COc1ccc(C(=O)Nc2cc(C(F)(F)F)ccc2Cl)cc1OC` was tested, and the inhibition was 48.9% (active). With `Cc1cc(C)c(S(=O)(=O)/N=C2\C=CC(=O)C(Cl)=C2)c(C)c1` the inhibition was 14.5% (active). With `O=C(CN1C(=O)S/C(=C\c2ccccc2)C1=O)NNC(=O)c1ccccc1O` the inhibition was 6.78%. In the case of `CCC(C)(C)NC(=O)C(c1ccc(OC)cc1)N(CC1CCCO1)C(=O)CCC(=O)Nc1cc(C)on1` (centres undefined), the inhibition is reported as 5.67%. In the case of `C=CCn1c(O)c(C=Nc2c(C)n(C)n(-c3ccccc3)c2=O)c(=O)[nH]c1=O`, the inhibition is reported as -2.53%. Compound `CCOc1c(C#N)c(C#N)c2nc(C)cc(C)n12` has an inhibition of -3.28%. `CCS(=O)(=O)NCCNc1ccc([N+](=O)[O-])cc1` showed an inhibition of 1.84%. `COc1cc(CNn2cn[nH]c2=S)cc(Cl)c1OCc1ccccc1` was tested, and the inhibition was -2.33%. In the case of `CSc1ccccc1NC(=O)Nc1ccc(Cl)cc1`, the inhibition is reported as 1.07%. `Oc1ccc(Cl)cc1/C=N/c1nccs1` was tested, and the inhibition was 5.12%. In the case of `O=C(Nc1ccc(-c2nc3ccccc3[nH]2)cc1)c1ccc(N2C(=O)CCC2=O)cc1`, the inhibition is reported as -0.75%. For `Cc1ccc(NC(=O)CN2C(=O)N/C(=C/c3cc(C)n(-c4cccc(C(=O)O)c4)c3C)C2=O)cc1`, the inhibition was 14.9% (active). Work on `CCN(CC(=O)Nc1ccc(OC(F)F)cc1)C1CCCCC1` yielded an inhibition of 2.82%. For `COc1nc(N(CC(N)=O)S(=O)(=O)c2ccccc2)nc(C)c1Cl`, the inhibition was 4.56%. With `COc1ccc(NCC(=O)Nc2ccc(C#N)cc2)cc1Cl` the inhibition was 1.17%. With `Cc1c(N=C2C=C(Br)C(=O)C(Br)=C2)c(=O)n(-c2ccccc2)n1C` the inhibition was 14.5% (active). `CCOC(=O)c1cnc(-n2nc(C)cc2C)nc1Oc1ccccc1F` showed an inhibition of -3.61%. Compound `Cc1ccccc1/C=C1\SC(=S)N(/N=C/c2cc([N+](=O)[O-])ccc2O)C1=O` has an inhibition of -0.74%. Work on `CN(C(=O)COc1ccccc1C(=O)NCCc1ccccc1)c1ccccc1` yielded an inhibition of 1.19%. In the case of `CCCSc1nc2c(c(=O)[nH]c(=O)n2C)n1CC(O)COc1ccccc1` (centres undefined), the inhibition is reported as 14.1% (active). `O=C(NCc1ccco1)c1cccc(-c2nnc(-c3ccccc3)o2)c1` was tested, and the inhibition was -0.42%. With `Cc1ccc(N2C(=O)c3cccc4c(C(=O)O)ccc(c34)C2=O)cc1` the inhibition was -2.11%. `CCc1cc2c(SCC(=O)C(C#N)=C3N(C)c4ccccc4N3C)ncnc2s1` was tested, and the inhibition was 15% (active). With `COC(=O)CCSC(=S)N1CCOCC1` the inhibition was -0.58%. In the case of `CCN(CC)C(=O)CSc1nc2ccccc2c(=O)n1CC1CCCCC1`, the inhibition is reported as 13.3% (active). With `O=C(O)C1CC1c1ccc(Br)cc1` (centres undefined) the inhibition was 2.18%. In the case of `COc1ccccc1N1CCN(C(=O)c2coc(=O)c(Br)c2)CC1`, the inhibition is reported as 2.74%. `CCC(=O)N/C(=N/c1nc(C)cc(C)n1)Nc1ccc(OC)cc1` was tested, and the inhibition was 7.87%. In the case of `Cc1c(Cl)cc(-n2cnnn2)cc1[N+](=O)[O-]`, the inhibition is reported as 0.95%. `N#CC(C#N)=Cc1cccn1-c1ccc(S(N)(=O)=O)cc1` gave an inhibition of -1.86%. `Cc1ccc(C(=O)NC(C)CCc2ccccc2)cc1[N+](=O)[O-]` (centres undefined) gave an inhibition of 3.64%. With `C/C(=N\N1CCN(C)CC1)c1ccc(Cl)c(Cl)c1` the inhibition was -1.93%. `Cc1c(Nc2cc(N3CCOCC3)c3nonc3c2[N+](=O)[O-])c(=O)n(-c2ccccc2)n1C` showed an inhibition of -3.88%. `O=C1NN(c2ccccc2)C(=O)/C1=C/c1ccc(Sc2ccc(Cl)cc2)o1` gave an inhibition of 4.82%. With `Nc1nc2ccccc2cc1S(=O)(=O)c1ccccc1` the inhibition was -5.35%. Work on `COc1cccc(-c2cc(-c3cccnc3)nc(N)c2C#N)c1` yielded an inhibition of 2.15%. Compound `CCOc1cc(C2C(C(=O)OC)=C(C)N=C3SC(C)C(=O)N32)ccc1OC(C)=O` (centres undefined) has an inhibition of -1.96%. `Cc1cccc(-n2c(C)cc(/C=C3/C(=N)N4C(c5ccccc5)=CSC4=NC3=O)c2C)c1` showed an inhibition of 1.75%. For `C/C(C/C(C)=C1/SC(=S)NC1=O)=C1\SC(=S)NC1=O`, the inhibition was 49% (active). `CCC(C)(C(=O)NC1CCCC1)N(C)C(=O)c1ccccn1` (centres undefined) showed an inhibition of -5.14%. `Cn1c2ccccc2c2cc(C(=O)N3CCOCC3)sc21` showed an inhibition of 5.13%. Compound `CCOC(=O)c1cc(-c2ccc(F)cc2)n(CC(=O)Nc2nccs2)c1C` has an inhibition of -5.76%. `CCOC(=O)C1=C(C)N(c2ccccc2)C(=O)C1` gave an inhibition of 3.44%. For `CCCCOC(=O)Nc1ccc(S(=O)(=O)Nc2nccs2)cc1`, the inhibition was -2.11%.
